Experimental findings from PubChem BioAssay (NCI) are described below.

About 83,000 compounds went through this panel and 20% of them were active in at least one assay; those are over-represented in the sample as a whole.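 Step 1: grow cells in 96-well plates. Step 2: add test compound at a single concentration. Step 3: incubate 48 h. Step 4: record percent growth.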 A number with no mark means an inactive call. Calls of active or inactive are those of the source. The calls were made as follows: active = growth percent below 10; inactive = the rest.

Some test systems named below: NCI-H23 lung; NCI-H226 lung; NCI-H322M lung; HOP-62 NSCLC; NCI-H460 lung; HOP-92 NSCLC; NCI-H522 lung; A549/ATCC NSCLC; 786-0 renal; COLO 205 colon; DU-145 prostate; K-562 leukemia; MALME-3M melanoma; MDA-MB-231 breast; RXF 393 renal; SF-268 CNS; SF-295 CNS; SF-539 CNS; UACC-257 melanoma; M14 melanoma.
What all share (assay): NCI-60 one-dose screen, 48 h (100 = growth as untreated, 0 = no growth, -100 = all killed)
Holding throughout (details): 10 µM unless noted

`Cc1ccc(/C=C(/C#N)n2nnc3cccc(F)c32)cc1`: the growth with NCI-H23 lung was 4.73% (active); in the experiment with NCI-H226 lung, 23%; in the experiment on NCI-H322M lung, 16.3%; in the experiment with HOP-62 NSCLC, 21.8%; in the experiment with NCI-H460 lung, -34.8% (active); in the experiment on HOP-92 NSCLC, -6.05% (active). The growth in the experiment with NCI-H522 lung was 11.6%; in the experiment on A549/ATCC NSCLC, 11.5%; in the experiment with 786-0 renal, 1.78% (active); in the experiment with COLO 205 colon it was -19.5% (active); in the experiment with DU-145 prostate, -24.9% (active); in the experiment on K-562 leukemia it was 6.48% (active). Besides, the growth in the experiment on MALME-3M melanoma is 36.3%; with MDA-MB-231 breast, -38.5% (active); with RXF 393 renal, -51.4% (active); with SF-268 CNS, 21.2%; in the experiment with SF-295 CNS it was 16.2%; with SF-539 CNS, -48.1% (active). The growth is 52.8% in the experiment with UACC-257 melanoma and -13.6% (active) with M14 melanoma.

On to `Cc1cc(C)c(S(=O)(=O)Oc2ccccc2[N+](=O)[O-])c(C)c1`, for which the growth in the experiment with NCI-H23 lung is 32.9%; in the experiment with NCI-H226 lung, 60%; in the experiment with NCI-H322M lung, 52.6%; with HOP-62 NSCLC it was 39.8%; in the experiment on NCI-H460 lung, 8.64% (active); in the experiment with HOP-92 NSCLC, 38.1%. For the same compound, the growth was -12.5% (active) with NCI-H522 lung; 31.2% in the experiment on A549/ATCC NSCLC; 33% with 786-0 renal; 22.9% in the experiment on COLO 205 colon; 15.7% in the experiment on DU-145 prostate; 22.1% in the experiment with K-562 leukemia. Moreover, the growth in the experiment on MALME-3M melanoma was 21%; in the experiment on MDA-MB-231 breast, 33.2%; with RXF 393 renal, 4.44% (active); in the experiment on SF-268 CNS it was 37.2%; in the experiment with SF-295 CNS, -7.8% (active); in the experiment with SF-539 CNS it was -8.46% (active). The growth with UACC-257 melanoma was 32.4%; with M14 melanoma, 14.2%.

Take `O=C(/C=C/c1ccc(F)cc1)c1ccc(NC(=O)N2CCN(c3cc4c(cc3F)c(=O)c(C(=O)O)cn4C3CC3)CC2)cc1`: the growth with NCI-H23 lung is 92.8%; with NCI-H226 lung, 96.1%; in the experiment with NCI-H322M lung it was 100%; with HOP-62 NSCLC, 98%; in the experiment on NCI-H460 lung, 82.9%; in the experiment on HOP-92 NSCLC, 88.5%. The growth with NCI-H522 lung was 87%; in the experiment with A549/ATCC NSCLC, 102%; in the experiment on 786-0 renal, 92.4%; in the experiment on COLO 205 colon, 115%; in the experiment with DU-145 prostate it was 103%; in the experiment with K-562 leukemia, 91.2%. Besides, the growth is 91.3% in the experiment with MALME-3M melanoma; 89.7% in the experiment with MDA-MB-231 breast; 98.3% with RXF 393 renal; 89.9% in the experiment on SF-268 CNS; 98.7% in the experiment on SF-295 CNS; 94.1% with SF-539 CNS. The results for the growth in the experiment with UACC-257 melanoma and in the experiment with M14 melanoma were 97.2% and 97.8%, respectively.

Turning to `Brc1ccc(Nc2csc(-c3ccccn3)n2)cc1`, the growth in the experiment with NCI-H23 lung is 87.7%; in the experiment on NCI-H226 lung, 70.1%; in the experiment on NCI-H322M lung, 84.1%; in the experiment with HOP-62 NSCLC it was 88.2%; in the experiment on NCI-H460 lung, 96.7%; in the experiment with HOP-92 NSCLC, 102%. In addition, the growth is 78.9% in the experiment with NCI-H522 lung; 99.4% in the experiment with A549/ATCC NSCLC; 98.9% in the experiment on 786-0 renal; 111% with COLO 205 colon; 94.6% in the experiment on DU-145 prostate; 84.5% in the experiment on K-562 leukemia. Besides, the growth is 99.4% in the experiment on MALME-3M melanoma; 81.9% in the experiment with MDA-MB-231 breast; 106% with RXF 393 renal; 90.9% in the experiment on SF-268 CNS; 88.8% in the experiment on SF-295 CNS; 95% in the experiment on SF-539 CNS. Also, the results for the growth in the experiment on UACC-257 melanoma and in the experiment with M14 melanoma were 111% and 93.3%, respectively.

With `COc1cc2oc(-c3cccc(C(=O)Nc4ccccc4)c3)cc(=O)c2c(O)c1OC`, the growth is 86.9% in the experiment on NCI-H23 lung; 73.2% with NCI-H226 lung; 66.4% in the experiment with NCI-H322M lung; 8.89% (active) in the experiment on HOP-62 NSCLC; 33.7% in the experiment with NCI-H460 lung; 5.28% (active) with HOP-92 NSCLC. Besides, the growth in the experiment on NCI-H522 lung was 91.3%; in the experiment on A549/ATCC NSCLC it was 60.3%; in the experiment on 786-0 renal, 31.5%; with COLO 205 colon it was 92.3%; in the experiment with DU-145 prostate, 65.6%; with K-562 leukemia, 97.1%. Further, the growth in the experiment with MALME-3M melanoma was 64.5%; with MDA-MB-231 breast it was 76.3%; in the experiment on RXF 393 renal, 56.5%; with SF-268 CNS it was 37%; in the experiment with SF-295 CNS it was 70%; with SF-539 CNS, 19.4%. The growth was 84.3% in the experiment with UACC-257 melanoma and 83.7% with M14 melanoma.

For the compound `CCOC(=O)Oc1c(OC)cc(C(=O)c2ccc(OC)c(O)c2OC)cc1OC`, the growth with NCI-H23 lung was 37.8%; in the experiment on NCI-H226 lung it was 54.9%; in the experiment on NCI-H322M lung, 46.1%; in the experiment on HOP-62 NSCLC it was 24%; with NCI-H460 lung, 8.66% (active); in the experiment with HOP-92 NSCLC, 48.3%. Further, the growth with NCI-H522 lung is 24%; in the experiment with A549/ATCC NSCLC, 25.7%; in the experiment with 786-0 renal, 21.2%; in the experiment on COLO 205 colon, 89.6%; in the experiment on DU-145 prostate, 13.8%; in the experiment on K-562 leukemia, 10.8%. Moreover, the growth is 49.1% in the experiment on MALME-3M melanoma; 30.8% with MDA-MB-231 breast; -10.1% (active) in the experiment with RXF 393 renal; 48.7% in the experiment on SF-268 CNS; 22.6% with SF-295 CNS; -15.7% (active) in the experiment with SF-539 CNS. Also, the figures for the growth in the experiment on UACC-257 melanoma and in the experiment with M14 melanoma were 47.3% and -9.21% (active), respectively.

Regarding `c1ccc2c(-c3nccs3)c[nH]c2c1`, the growth is 96.2% in the experiment with NCI-H23 lung; 97% in the experiment with NCI-H226 lung; 98% in the experiment with NCI-H322M lung; 99.2% with HOP-62 NSCLC; 105% in the experiment on NCI-H460 lung; 89.7% in the experiment on HOP-92 NSCLC. In addition, the growth with NCI-H522 lung is 92.2%; in the experiment with A549/ATCC NSCLC, 100%; with 786-0 renal, 88.8%; with COLO 205 colon, 119%; with DU-145 prostate it was 107%; with K-562 leukemia it was 99.2%. Also, the growth with MALME-3M melanoma is 99.1%; in the experiment on MDA-MB-231 breast, 92.6%; with RXF 393 renal it was 95%; in the experiment on SF-268 CNS it was 96.7%; in the experiment on SF-295 CNS it was 101%; with SF-539 CNS, 96.4%. The growth was 111% in the experiment with UACC-257 melanoma and 99.1% in the experiment on M14 melanoma.
